High-throughput results: PubChem, National Center for Advancing Translational Sciences (NCATS)
Hits are enriched below; roughly 5.1% of the tested compounds scored in any of these assays.
Tau fil binding – qHTS Assay for Tau Filament Binding | 2% of 71,000 active | Microtubule-associated protein tau (Homo sapiens), P10636 | recombinant tau filaments, thioflavin S fluorescence, 15 h; filaments grown with octadecylsulfate alongside compound | Potency, µM (titrated, usually from 57.1 µM);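 note: actives lower thioflavin S fluorescence by blocking filaments or displacing dye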
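His-tagged recombinant human tau (exons 2, 3 and 10 included), 1 uM, was induced to fibrillize by 30 uM sodium octadecylsulfate with compound present. After 15 h at 37 C, thioflavine S fluorescence (ex 450, em 510 nm) was read.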
DNA Pol III inh – qHTS Assay for Inhibitors of DNA Polymerase III Holoenzyme System | reconstituted DNA polymerase III holoenzyme replication, biochemical | Potency, µM (series often up to 57.1 µM) | 0.25% of 71,000 active | AID 603, 2007
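Reconstituted *E. coli* holoenzyme (0.35 nM Pol III, 1 nM beta, 154 nM SSB, 2 nM primase) was preincubated with compound for 15 min at RT. Synthesis on 1.4 nM ssM13Gori ran 35 min, then was stopped with PicoGreen/EDTA and read as dsDNA fluorescence.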
TSHR agonist – qHTS Assay for Agonists of the Thyroid Stimulating Hormone Receptor. Thyrotropin receptor (Homo sapiens), P16473. HEK293-CNG-TSHR cells (CNG channel as cAMP sensor), membrane potential dye, cAMP. Potency, µM (doses to about 57.1 µM), most hits filed as activators. 0.48% of 73,000 active; active = well fitted activation curve with a large enough effect in the main read-out, with a control signal flat, not every such curve was filed as active; inconclusive = small, poorly fitted or top-dose-only effect, or a change in a side signal; inactive = no such curve, though single readings can be large or run the other way; reference of the percent scale not stated here;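 note: the control signal comes from parental cells without the receptor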
Target sequence (P16473 whole entry, looked up): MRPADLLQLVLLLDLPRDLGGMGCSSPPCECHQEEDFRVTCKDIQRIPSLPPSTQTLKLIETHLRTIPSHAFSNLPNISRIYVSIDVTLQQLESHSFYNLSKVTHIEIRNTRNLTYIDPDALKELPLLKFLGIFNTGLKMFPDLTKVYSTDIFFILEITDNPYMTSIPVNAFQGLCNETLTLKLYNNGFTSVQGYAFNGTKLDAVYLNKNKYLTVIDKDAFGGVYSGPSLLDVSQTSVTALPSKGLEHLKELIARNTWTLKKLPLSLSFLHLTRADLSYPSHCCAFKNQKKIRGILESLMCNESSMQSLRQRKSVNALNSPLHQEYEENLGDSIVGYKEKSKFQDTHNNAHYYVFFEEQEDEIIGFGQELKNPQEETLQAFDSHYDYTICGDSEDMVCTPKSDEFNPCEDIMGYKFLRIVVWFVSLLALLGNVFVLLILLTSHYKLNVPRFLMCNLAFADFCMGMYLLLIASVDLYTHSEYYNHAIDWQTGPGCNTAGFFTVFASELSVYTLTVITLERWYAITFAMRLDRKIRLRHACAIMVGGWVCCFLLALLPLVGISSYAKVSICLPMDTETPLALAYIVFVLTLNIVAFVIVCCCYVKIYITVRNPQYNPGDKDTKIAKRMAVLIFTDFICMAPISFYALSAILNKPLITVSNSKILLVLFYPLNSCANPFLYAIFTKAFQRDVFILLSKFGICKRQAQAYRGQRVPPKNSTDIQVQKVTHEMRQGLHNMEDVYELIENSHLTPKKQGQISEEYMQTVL
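HEK 293 cells stably expressing TSHR and a modified CNG channel, with CNG-only parental cells as counterscreen, were preloaded 60 min at room temperature with membrane potential dye containing 100 uM RO 20-1724. Compound exposure was 30 min, and depolarization was read as fluorescence at 590 nm.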
Hsp90 Hop PPI – qHTS Assay for Disrupters of an Hsp90 Co-Chaperone Interaction. Hsp90 C-terminal peptide / TPR2A (Hop) interaction, human. AlphaScreen TPR2A-His6 binding biotin-Hsp90 C-terminal peptide. Potency, µM (doses to about 57 µM). 0.44% of 71,000 active; active = well fitted curve in either direction with a large enough effect; inconclusive = small, poorly fitted or top-dose-only effect, or another doubt
HEK293 cAMP cs – qHTS Assay for Agonists of the Thyroid Stimulating Hormone Receptor: Activators of Intracellular cAMP Concentrations in Parental HEK 293; parental HEK293 CNG cAMP sensor, membrane potential fluorescence; Potency, µM (series often up to 57.1 µM), hits mostly activators; 2.5% of 73,000 active; AID 938, 2007; note: nearly all actives have a fitted effect of over 55% in size
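Parental HEK 293 cells stably expressing a modified CNG channel (no TSHR) report cAMP rise as membrane depolarization. Membrane potential dye with 100 uM RO 20-1724 was loaded for 60 min at room temperature, then compound added for 30 min; fluorescence read at 590 nm.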
Numbers stand for hits; 0 = inactive; ? = inconclusive; - = no result given; ! = not confirmed by another sample; [ ] = remark or other dose. Unless noted, calls come from the whole dose curve; as a rule, active = well fitted curve in the direction sought with a large enough effect; inconclusive = small, poorly fitted or top-dose-only effect, or another doubt; inactive = no such curve, though single readings can be large; an effect the other way counts as inactive or inconclusive.

SMILES	Tau fil binding	DNA Pol III inh	TSHR agonist	Hsp90 Hop PPI	HEK293 cAMP cs
Nc1nc(-c2ccccc2)cc(C(F)(F)F)n1	0	0	0	0	0
CC(C)CN1CC2(CCN(C(=O)c3ccco3)CC2)C1	0	0	?	0	20µM
COCCn1nnnc1C(c1ccccc1OC)N1CCN(c2ccccc2F)CC1 (stereo not drawn)	0	0	?	0	7.94µM
COc1ccccc1C(c1nnnn1Cc1ccccc1)N1CCN(c2nc3ccccc3s2)CC1 (stereo not drawn)	0	0	0	0	0
c1ccc(CO[C@H]2NCCN2Cc2ccccc2)cc1	0[11.4 µM]	0[11.4 µM]	0[11.4 µM]	?	0[11.4 µM]
Cc1nn(C(=O)c2cccnc2)c(C)c1C	0	0	?	0	6.31µM
CC(N=Cc1cccc(O)c1O)c1ccccc1 (stereo not drawn)	13µM	0	0	0	0
CC(=O)OC[C@@H]1O[C@H](CCO/N=C(\C)CCN2CCCCc3nc(C)c(C)cc32)C=C[C@@H]1OC(C)=O	-	-	0[11.4 µM]	-	0[11.4 µM]
COC(=O)CCCC(=O)O	0[11.4 µM]	0[11.4 µM]	?	0[11 µM]	?
Nc1nc(-c2c[nH]c3ccccc23)cs1	25µM	0	0[11.4 µM]	0	0
Nc1cc(N)cc(-c2nc3ccccc3[nH]2)c1	6.3µM	0	0	?	0
N#Cc1c(SCC(=O)Nc2nccs2)nc2c(c1-c1ccco1)CCCC2	0	0	0	0	0
C#CCCCO/N=C1/C[C@@H](O)[C@@H](O)[C@@H]2[C@@H]3C(=O)N(C(C)(C)C)C(=O)[C@H]3CC[C@H]12	-	-	0[11.4 µM]	-	0[11.4 µM]
COC(=O)c1ccc(C(NC(=O)OCc2ccccc2)/C(C)=C/[C@@H](C)C(=O)NCCc2c[nH]c3ccc(OC)cc23)cc1 (stereo partly drawn)	0	0	0	0	0
CCOC(=O)CCN1C(=O)[C@H]2[C@H]3[C@H](O)[C@H](O)C/C(=N/OCC(C)C)[C@@H]3CC[C@@H]2C1=O	-	-	0[11.4 µM]	-	0[11.4 µM]
CC(C)C(=O)N(Cc1cc2ccccc2[nH]c1=O)C(C)C	0	0	?	0	?
CCOc1ccc(C(=O)C(c2ccccc2)N2CCOCC2)cc1 (stereo not drawn)	0	0	?	0	?
COc1ccc(Cl)cc1NC(=O)CN(C(=O)c1ccco1)C1CCCCC1	0	0	?	0	4µM
Cc1cc(C2(c3cc(C)c(O)c(C(=O)O)c3)OS(=O)(=O)c3ccccc32)cc(C(=O)O)c1O	0[11.4 µM]	0[11.4 µM]	0[11.4 µM]	0[11 µM]	0[11.4 µM]
COCCn1c(=O)c(-c2cn(C)c3ccccc23)nc2cnc(OCc3ccccc3)nc21	0	0	0	0	0
COCCn1c(=O)c(-c2cn(C)c3ccccc23)nc2cnc(Oc3ccccc3)nc21	0	0	?	3.2µM	?
CC(=O)c1c(C(C)=O)c(C)n(Cc2ccc3c(c2)OCO3)c1C	0	0	?	0	13µM
CC(Oc1ccc(Br)cc1)C(=O)N1CCc2ccccc21 (stereo not drawn)	0	0	?	0	25.1µM
Cc1cccc(OCc2nnc(SCC(=O)Nc3ccc(C)c(Cl)c3)o2)c1	-	-	0	-	0
COc1ccc(NC(=O)CSc2nnc(-c3ccccc3Cl)n2Cc2ccco2)c(OC)c1	0	0	?	0	20µM
SMILES	Tau fil binding	DNA Pol III inh	TSHR agonist	Hsp90 Hop PPI	HEK293 cAMP cs
O=c1c(-c2cccs2)nc2cnc(N3CCNCC3)nc2n1Cc1cccs1	0	7.9µM	0	?	0
COC(=O)[C@@]1(Cc2ccc(OC)cc2)[C@H]2c3cc(C(=O)N4CCCC4)n(Cc4cc(F)c(F)c(F)c4)c3C[C@H]2CN1C(=O)c1ccccc1	0	0	?	0	?
Cn1cccc1C(=O)N1CCC2(CCCN(Cc3ccncc3)C2)CC1	0	0	0	0	0
Cc1nc(NCc2ccccc2)c2nc(-c3ccccc3)n(CCN(C)C)c2n1	0	0	?	0	?
O=c1cnc2cncnc2n1Cc1ccccc1Cl	0	0	32µM	0	0[0.457 µM]
Cc1oc(-c2nc3ccccc3n2C)cc1C(=O)c1ccccc1	0	0	?	0	25µM
N=C(N)SCc1cccc(-c2nc3ccccc3c(=O)o2)c1	0[11.4 µM]	0[11.4 µM]	0[11.4 µM]	0[11 µM]	0[11.4 µM]
CCC(=O)N1c2ccccc2-c2nnc(SC)nc2OC1c1ccc(N(C)C)cc1 (stereo not drawn)	25µM	0	0	0[2.3 µM]	0
Cc1ccc(CN2C(=O)C(C)(C)Oc3ccc(C(=O)N4CCCCC4)cc32)cc1	0	0	?	0	25µM
BrC(Br)C(Br)Br	0	0	?	0	0
O=C(C1CCC(CNS(=O)(=O)c2cccc3cccnc23)CC1)N1CCCC1 (stereo not drawn)	0	0	?	0	25µM
O=C(OCCOc1ccccc1Cl)c1ccc(-n2cnnn2)cc1	0	0	?	0	40µM
O=C(C1CCN(S(=O)(=O)c2cccc3nsnc23)CC1)N1CC=C(c2ccccc2)CC1	20µM	0	0	0	0
N/N=C1/c2ccccc2N[C@H]1OC(=O)Nc1cccc(Cl)c1	?	0[11.4 µM]	0[11.4 µM]	0[11 µM]	0[11.4 µM]
COc1ccc(Cc2nc(-c3ccc(Cl)cc3)no2)cc1	0	0	?	0	?
CNc1ncncc1-c1ccccc1C	0	0	0	0	0
COc1ccc2c(c1)[C@]1(C)CCC[C@](C)(CO)[C@@H]1CC2	0	0	-	0	0
O=C1c2ccccc2C(=O)N1Cc1ccc2c(c1)OCO2	0	0	?	0	?
COc1ccc(NC(=O)CN(c2ccc(C)cc2)S(=O)(=O)c2c(C)nn(C)c2C)cc1OC	0	0	0	0	0
COC(=O)[C@@]1(Cc2ccc(OC)cc2)[C@H]2c3cc(C(=O)N4CCCC4)n(Cc4ccc(O)c(OC)c4)c3C[C@H]2CN1C(=O)c1ccccc1	0	0	?	0	?
COc1ccc(C(=O)N2CCC3(CCN(CC(C)C)CC3)CC2)cc1	0	0	0	0	0
Cc1cccc(OCC(=O)Nc2ccccc2N2CCN(C(=O)C(C)C)CC2)c1C	0	0	?	0	1.6µM
COc1ccc(C(c2nnnn2C(C)(C)C)N2CCN(c3nc4ccccc4s3)CC2)cc1 (stereo not drawn)	0	0	10µM	0	0
CCCCOC(=O)CN1C(=O)c2ccc(C(=O)OCCCC)cc2C1=O	0	0	0	25µM	0
COC(=O)c1ccc(NC(=O)c2sc3nc(-c4ccccc4)cn3c2C)cc1	0	0	?	0	32µM
SMILES	Tau fil binding	DNA Pol III inh	TSHR agonist	Hsp90 Hop PPI	HEK293 cAMP cs
Nc1nonc1-c1nc2ccccc2n1Cc1ccc(F)cc1Cl	0	0	?	0	16µM
CCOC(=O)C1C(=O)NC(N2CCCCC2)=NC1c1ccccc1 (stereo not drawn)	0	0	0	0	0
C[C@@H](C(=O)N[C@@H](CO)Cc1ccccc1)[C@H]1C[C@]1(C)[C@H](NC(=O)OCc1ccccc1)c1ccccc1	0	0	?	0	10µM
Cc1cc(C)c(C)c(S(=O)(=O)NCCC(=O)O)c1C	-	-	0	-	0
CCC(=O)Nc1cc(OC)c(NC(=O)c2ccccc2)cc1OC	13µM	0	0	0	0
O=c1c(-c2ccc(Cl)cc2)nc2cnc(N3CCNCC3)nc2n1Cc1cccs1	3.2µM	25µM	0	0	0
